# Inconclusive results are not listed. Calls of active or inactive are those of the source. Rule for the calls, unless noted: active = hit-call score of the fitted dose curve at least 0.9, where 1 is the maximum; inactive = score below 0.9.
# What was measured:
# [1] = ATG_TAL_CIS: Attagene CIS-FACTORIAL HepG2 Assay for human TAL Basal Promoter (AID 2282966); settings: HepG2 Attagene cis-factorial TAL promoter reporter; actives raise or lower the signal;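 note: background control endpoint measuring basal TAL promoter reporter mRNA not a specific factor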
# Summary of the method: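 Transiently transfected HepG2 (cis-regulated reporter units), 24 h treatment, mRNA read by fluorescent CE after RT-PCR; bidirectional fit, DMSO baseline.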
# [2] = ATG_TGFb_CIS: Attagene CIS-FACTORIAL HepG2 Assay for human Transforming Growth Factor (TGF) (AID 2282967); settings: HepG2 Attagene CIS TGFb reporter, mRNA transcription; actives raise or lower the signal
# Summary of the method: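 HepG2 cells transiently transfected with cis-promoter-driven multiple reporter units measure endogenous TF activity; reporter mRNA quantified at 24 h by RT-PCR, FAM labeling, HpaI digestion and capillary electrophoresis. Bidirectional fit vs DMSO.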
# [3] = ATG_VDRE_CIS: Attagene CIS-FACTORIAL HepG2 Assay for human Vitamin D Receptor Element (VDRE) (AID 2282968); settings: HepG2 VDRE cis-reporter transcription, actives raise or lower the signal
# Summary of the method: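 Measures endogenous factor activity through cis-element-driven reporter transcripts in transiently transfected HepG2. Cells are treated 24 h; reporter mRNA is quantified by RT-PCR and capillary electrophoresis; fitting is bidirectional.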
# [4] = target: Estrogen receptor (Homo sapiens) (UniProt P03372); assay: ATG_ERa_TRANS: Attagene TRANS-FACTORIAL HepG2 Assay for human Estrogen Receptor alpha (ERa) (AID 2282970; active = hit-call score of the fitted dose curve at least 0.9, where 1 is the maximum); settings: HepG2 Attagene TRANS ERa GAL4 reporter, mRNA
# Summary of the method: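 One of 30 multiplexed endpoints from a HepG2 TRANS system, this one reports ERa-Gal4-driven reporter mRNA. Transcripts were quantified 24 hours post-dosing by fluorescent RT-PCR and capillary electrophoresis, with activity scored as induction over DMSO.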
# [5] = target: Steroid hormone receptor ERR1 (Homo sapiens) (UniProt P11474); assay: ATG_ERRa_TRANS: Attagene TRANS-FACTORIAL HepG2 Assay for human Estrogen-Related Receptor alpha (ERRa) (AID 2282971; active = hit-call score of the fitted dose curve at least 0.9, where 1 is the maximum); settings: HepG2 Attagene TRANS reporter, ERRa transactivation
# Summary of the method: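 HepG2 cells transiently transfected with multiplexed GAL4-UAS reporter units reading chimeric ERRa-Gal4 activity; 24 h compound exposure. Reporter mRNA measured by RT-PCR, 6-FAM labelling, HpaI digest and capillary electrophoresis; gain of signal fitted versus DMSO baseline.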
# [6] = target: X-box-binding protein 1 (Homo sapiens) (UniProt P17861); assay: ATG_Xbp1_CIS: Attagene CIS-FACTORIAL HepG2 Assay for human X-box Binding Protein 1 (XBP1) (AID 2282972); settings: HepG2 XBP1 cis-element reporter, Attagene multiplex; actives raise or lower the signal
# Summary of the method: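 Human hepatoma HepG2, cis-element reporter system, 24 h treatment; mRNA quantified by RT-PCR/CE fluorescence; fit relative to DMSO.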
# [7] = ATG_M_19_TRANS: Attagene TRANS-FACTORIAL HepG2 Assay for M19 Transcription Factor (Internal Marker) (AID 2282974; active = hit-call score of the fitted dose curve at least 0.9, where 1 is the maximum); settings: HepG2 Attagene TRANS-FACTORIAL M19 internal marker reporter
# Summary of the method: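 Gain-of-signal in reporter mRNA, relative to DMSO, was scored from capillary electrophoresis fluorescence. HepG2 cells carried transiently transfected multiple reporter transcription units and were incubated with test chemicals for 24 h.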
# [8] = target: Nuclear receptor subfamily 1 group I member 3 (Homo sapiens) (UniProt Q14994); assay: ATG_CAR_TRANS: Attagene TRANS-FACTORIAL HepG2 Assay for human Constitutive Androstane Receptor (CAR) (AID 2282969; active = hit-call score of the fitted dose curve at least 0.9, where 1 is the maximum;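 note: activators raise reporter mRNA above DMSO so AC50 marks induction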); settings: HepG2 Attagene TRANS-FACTORIAL CAR reporter
# Summary of the method: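 Signal is reporter mRNA induction relative to DMSO, measured 24 h after dosing by RT-PCR with fluorescent primer extension and capillary electrophoresis. Human HepG2 liver cells carried transiently transfected chimeric NR-Gal4/GAL4-UAS reporter constructs.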
# [9] = target: Androgen receptor (Homo sapiens) (UniProt P10275); assay: ATG_AR_TRANS: Attagene TRANS-FACTORIAL HepG2 Assay for human Androgen Receptor (AR) (AID 2282973; active = hit-call score of the fitted dose curve at least 0.9, where 1 is the maximum); settings: HepG2 Attagene TRANS-FACTORIAL AR reporter transcription
# Experimental: ATG_TRANS is a cell-based, multiplexed-readout assay that uses HepG2, a human liver cell line, with measurements taken at 24 hours after chemical dosing in a 24-well plate.ATG_AR_TRANS is one of 30 assay component(s) measured or calculated from the ATG_TRANS assay. It is designed to make measurements of mRNA induction, a form of inducible reporter, as detected with fluorescence intensity signals by Reverse transcription polymerase chain reaction (RT-PCR) and Capillary electrophoresis technology.Data from the assay component ATG_AR_TRANS was analyzed into 1 assay endpoint. This assay endpoint, ATG_AR_TRANS, was analyzed in the positive analysis fitting direction relative to DMSO as the negative control and baseline of activity. Using a type of inducible reporter, measures of mRNA for gain-of-signal activity can be used to understand the reporter gene at the transcription factor-level as they relate to the gene AR. Furthermore, this assay endpoint can be referred to as a primary readout, because this assay has produced multiple assay endpoints where this one serves a reporter gene function. To generalize the intended target to other relatable targets, this assay endpoint is annotated to the nuclear receptor intended target family, where the subfamily is steroidal.
# Human liver HepG2 cells are transiently transfected with multiple reporter transcription units (MRTUs) in 6-well plates using FuGene 6 reagent (Roche; 3 ml FuGene/1 mg DNA). The MRTU constructs are regulated by a cis-regulating element (promoter). […] A major difference between the CIS and TRANS system is that in CIS activities of endogenous TFs are measured, whereas the TRANS assay evaluates changes in activities of exogenous, chimeric NR-Gal4 proteins. […] At the end of 24 hour incubation, total RNA was isolated using TriZol reagent (Invitrogen). The isolated RNA is then reverse-transcribed using oligo(dT) primer and Mo-MLV reverse transcriptase (Invitrogen) with DNAse I (Ambion) treatment for 30 min. The one-tenth of the produced cDNA was amplified by PCR using Taq DNA polymerase (Invitrogen) and two reporter sequence-specific primers. The PCR products were fluorescently labeled by primer extension with 6-arboxyfluorescein (6-FAM) 5'-labeled reporter sequence-specific primer (2 min at 95 C, 20 s at 68 C and 10 min at 72 C) and these products were digested with 5U of HpaI (New England Biolabs) for 2h at 37 C. The fragments were purified using Qiaquick PCR columns (Qiagen), analyzed on an ABI 3130xL genetic analyzer (Applied Biosystems) with peak positions identified by using a set of X-rhodamine (ROX)-labeled MapMarker1000 molecular weight standards (BioVentures). The raw capillary electrophoresis data was processed using Attagraph software (Attagene).
# Chain of Estrogen receptor (Homo sapiens) (P03372 whole entry, looked up, the tested form may be a part): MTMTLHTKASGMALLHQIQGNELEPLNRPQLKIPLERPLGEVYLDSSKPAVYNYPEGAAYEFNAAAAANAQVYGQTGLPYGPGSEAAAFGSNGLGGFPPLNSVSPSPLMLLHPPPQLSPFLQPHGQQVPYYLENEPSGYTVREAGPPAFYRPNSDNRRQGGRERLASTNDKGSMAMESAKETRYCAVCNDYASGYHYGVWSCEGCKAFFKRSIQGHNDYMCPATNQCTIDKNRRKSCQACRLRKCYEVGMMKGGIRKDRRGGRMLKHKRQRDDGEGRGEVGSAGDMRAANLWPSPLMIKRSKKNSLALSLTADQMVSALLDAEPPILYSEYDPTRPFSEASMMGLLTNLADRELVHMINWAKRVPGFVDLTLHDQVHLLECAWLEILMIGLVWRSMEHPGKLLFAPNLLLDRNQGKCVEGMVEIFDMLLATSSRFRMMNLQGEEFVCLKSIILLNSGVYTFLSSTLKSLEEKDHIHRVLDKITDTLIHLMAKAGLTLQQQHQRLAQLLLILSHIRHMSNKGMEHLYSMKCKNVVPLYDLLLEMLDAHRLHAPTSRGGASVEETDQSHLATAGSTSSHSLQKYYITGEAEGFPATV
# Chain of Steroid hormone receptor ERR1 (Homo sapiens) (P11474 whole entry, looked up, the tested form may be a part): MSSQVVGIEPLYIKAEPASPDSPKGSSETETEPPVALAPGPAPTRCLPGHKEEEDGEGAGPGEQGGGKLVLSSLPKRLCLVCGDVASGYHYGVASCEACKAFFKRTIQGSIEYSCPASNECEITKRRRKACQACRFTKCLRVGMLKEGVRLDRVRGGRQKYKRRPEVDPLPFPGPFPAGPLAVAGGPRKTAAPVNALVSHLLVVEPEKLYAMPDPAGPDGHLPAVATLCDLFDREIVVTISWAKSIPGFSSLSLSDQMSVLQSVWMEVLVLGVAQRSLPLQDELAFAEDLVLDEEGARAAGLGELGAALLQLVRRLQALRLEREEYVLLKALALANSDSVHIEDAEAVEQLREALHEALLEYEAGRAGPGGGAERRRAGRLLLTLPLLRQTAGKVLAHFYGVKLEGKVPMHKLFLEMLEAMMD
# Chain of Nuclear receptor subfamily 1 group I member 3 (Homo sapiens) (Q14994 whole entry, looked up, the tested form may be a part): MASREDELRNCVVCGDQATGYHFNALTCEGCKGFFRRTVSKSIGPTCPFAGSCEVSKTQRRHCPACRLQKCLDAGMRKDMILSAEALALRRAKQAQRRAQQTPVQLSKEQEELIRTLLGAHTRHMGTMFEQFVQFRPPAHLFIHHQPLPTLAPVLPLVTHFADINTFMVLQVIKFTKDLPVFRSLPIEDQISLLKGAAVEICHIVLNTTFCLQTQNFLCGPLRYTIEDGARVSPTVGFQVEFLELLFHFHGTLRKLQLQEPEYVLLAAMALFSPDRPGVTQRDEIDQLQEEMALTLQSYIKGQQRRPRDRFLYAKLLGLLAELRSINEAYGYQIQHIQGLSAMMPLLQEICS
# Chain of X-box-binding protein 1 (Homo sapiens) (P17861 whole entry, looked up): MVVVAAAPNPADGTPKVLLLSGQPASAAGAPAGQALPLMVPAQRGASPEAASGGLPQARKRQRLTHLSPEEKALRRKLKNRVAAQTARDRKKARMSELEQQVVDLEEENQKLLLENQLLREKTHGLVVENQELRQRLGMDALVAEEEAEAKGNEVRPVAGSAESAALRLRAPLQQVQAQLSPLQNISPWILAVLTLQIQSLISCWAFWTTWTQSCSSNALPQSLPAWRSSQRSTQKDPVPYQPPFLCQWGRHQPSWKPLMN
# Chain of Androgen receptor (Homo sapiens) (P10275 whole entry, looked up): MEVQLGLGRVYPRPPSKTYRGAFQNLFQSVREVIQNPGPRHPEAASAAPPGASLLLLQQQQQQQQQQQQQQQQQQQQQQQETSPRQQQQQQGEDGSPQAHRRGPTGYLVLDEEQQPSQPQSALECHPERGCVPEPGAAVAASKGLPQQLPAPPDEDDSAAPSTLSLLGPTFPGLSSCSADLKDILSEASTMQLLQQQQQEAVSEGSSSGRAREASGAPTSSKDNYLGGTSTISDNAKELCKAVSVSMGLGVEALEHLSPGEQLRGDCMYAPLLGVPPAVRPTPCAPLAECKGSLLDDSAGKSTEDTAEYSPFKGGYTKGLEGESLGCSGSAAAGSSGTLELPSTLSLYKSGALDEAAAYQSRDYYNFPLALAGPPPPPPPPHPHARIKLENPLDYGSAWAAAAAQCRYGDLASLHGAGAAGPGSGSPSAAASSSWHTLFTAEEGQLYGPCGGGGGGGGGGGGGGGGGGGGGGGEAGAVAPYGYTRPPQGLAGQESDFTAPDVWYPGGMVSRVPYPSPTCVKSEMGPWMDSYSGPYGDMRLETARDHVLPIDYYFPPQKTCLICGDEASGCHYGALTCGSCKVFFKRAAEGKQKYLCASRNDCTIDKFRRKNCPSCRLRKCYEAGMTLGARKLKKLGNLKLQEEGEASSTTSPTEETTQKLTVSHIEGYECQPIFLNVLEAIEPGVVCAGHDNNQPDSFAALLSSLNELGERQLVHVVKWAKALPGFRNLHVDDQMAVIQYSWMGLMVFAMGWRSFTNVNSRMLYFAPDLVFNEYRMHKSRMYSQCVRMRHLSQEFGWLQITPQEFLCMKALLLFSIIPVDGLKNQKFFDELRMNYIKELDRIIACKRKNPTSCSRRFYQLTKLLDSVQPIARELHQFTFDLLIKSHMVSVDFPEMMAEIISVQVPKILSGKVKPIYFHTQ
Structure (SMILES),outcome [1],outcome [2],outcome [3],outcome [4],outcome [5],outcome [6],outcome [7],outcome [8],AC50 [3],AC50 [4],outcome [9]
COc1cc(Cl)c(OC)cc1Cl,inactive,inactive,inactive,inactive,inactive,inactive,inactive,,,,
COCC(=O)N(c1c(C)cccc1C)C(C)C(=O)OC (configuration not stated),inactive,inactive,inactive,inactive,inactive,inactive,inactive,inactive,,,
CN=C=S,inactive,inactive,,inactive,,inactive,,,50 µM (active),,
Nc1cnn(-c2ccccc2)c(=O)c1Cl,inactive,inactive,inactive,inactive,,inactive,inactive,inactive,,,
CS(=O)(=O)c1ccc(C(=O)C2C(=O)CCCC2=O)c([N+](=O)[O-])c1,inactive,inactive,inactive,,,inactive,,,,,
CCOP(=O)(OCC)Oc1nc(Cl)c(Cl)cc1Cl,inactive,inactive,,,,inactive,inactive,,39.2 µM (active),50 µM (active),inactive
CCOc1nc(F)cc2nc(S(=O)(=O)Nc3c(Cl)cccc3Cl)nn12,inactive,inactive,inactive,,,inactive,inactive,inactive,,,
COC(=O)N(C(=O)N1CO[C@@]2(C(=O)OC)Cc3cc(Cl)ccc3C2=N1)c1ccc(OC(F)(F)F)cc1,inactive,inactive,,inactive,inactive,inactive,inactive,,2.98 µM (active),,
CC(C)NC(=O)N1CC(=O)N(c2cc(Cl)cc(Cl)c2)C1=O,inactive,inactive,,,inactive,inactive,inactive,,,,
CN/C(=N\[N+](=O)[O-])NCc1cnc(Cl)s1,inactive,inactive,inactive,inactive,,inactive,,inactive,,,

# From PubChem BioAssay (EPA / NIEHS)
